From the supplement of paper PMC3545927
This is one part of the list. The true hit rate is not given.

Molecular target: furin, P09958
Assay: furin cleavage Z-score vs untreated control; higher = more cleavage, active = 3.5 or more, inactive = 1 or less, 8 variable residues between constant flanks
In short: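 To give the cleavage Z-score, log read counts were set against furin-free reactions, lowess-adjusted and scaled by median absolute deviation. These counts came from PCR adapter-tagged, sequenced DNA released when purified furin cut 8-mer peptides fused to a cDNA oligonucleotide and held on magnetic beads by their N-terminus. Digests were 0.01 ml, 1:10 enzyme:substrate, in 50 mM HEPES pH 7.5 with CaCl2 and NaCl, for 7.5, 15 or 30 min.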

Chain of furin, P09958 (P09958 whole entry): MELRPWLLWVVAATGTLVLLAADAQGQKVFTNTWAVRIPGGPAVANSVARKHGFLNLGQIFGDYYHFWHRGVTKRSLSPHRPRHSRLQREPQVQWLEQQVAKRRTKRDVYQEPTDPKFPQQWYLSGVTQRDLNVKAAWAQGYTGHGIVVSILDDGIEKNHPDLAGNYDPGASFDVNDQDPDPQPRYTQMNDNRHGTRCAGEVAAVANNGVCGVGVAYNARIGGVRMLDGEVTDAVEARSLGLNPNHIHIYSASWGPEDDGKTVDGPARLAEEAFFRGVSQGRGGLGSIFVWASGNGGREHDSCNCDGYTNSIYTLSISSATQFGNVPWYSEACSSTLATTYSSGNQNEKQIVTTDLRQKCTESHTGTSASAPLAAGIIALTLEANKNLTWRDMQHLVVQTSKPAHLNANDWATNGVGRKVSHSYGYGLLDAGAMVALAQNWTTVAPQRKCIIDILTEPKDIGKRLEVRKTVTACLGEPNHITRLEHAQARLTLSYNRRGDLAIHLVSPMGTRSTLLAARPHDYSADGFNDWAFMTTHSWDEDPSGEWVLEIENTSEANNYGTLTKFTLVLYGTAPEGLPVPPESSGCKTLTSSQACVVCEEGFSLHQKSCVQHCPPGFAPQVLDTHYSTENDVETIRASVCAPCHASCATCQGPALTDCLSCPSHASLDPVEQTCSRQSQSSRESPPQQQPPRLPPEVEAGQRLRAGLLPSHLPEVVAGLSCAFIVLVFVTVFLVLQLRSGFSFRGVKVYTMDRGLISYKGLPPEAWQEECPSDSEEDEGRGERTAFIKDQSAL

Sequence	furin cleavage Z-score (7.5 min)	furin cleavage Z-score (15 min)	furin cleavage Z-score (30 min)
CAEITTPCSGAGNASASA [HC1964]	-1.53 (inactive)	-0.885 (inactive)	-1.78 (inactive)
CATTACSGSWAGNASASA [HC1863]	-0.8 (inactive)	-0.656 (inactive)	-0.444 (inactive)
CASHPCSAHLAGNASASA [HC2495]	1.02	0.719 (inactive)	0.0481 (inactive)
CASHAVVARSAGNASASA [FS-1080]	4.85 (active)	4.91 (active)	5.66 (active)
CAYLSRVARSAGNASASA [FS-738]	9.42 (active)	9.32 (active)	8.94 (active)
CAWRCRVARSAGNASASA [FS-897]	5.68 (active)	5.73 (active)	6.03 (active)
CASPPVVPQSAGNASASA [HC768]	-0.954 (inactive)	0.785 (inactive)	-0.882 (inactive)
CAAPPPSWDQAGNASASA [HC960]	-0.113 (inactive)	-0.447 (inactive)	-0.277 (inactive)
CALVILNAASAGNASASA [HC536]	1.04	-0.834 (inactive)	0.192 (inactive)
CAEAPCHRPSAGNASASA [HC2323]	0.662 (inactive)	-0.37 (inactive)	-0.247 (inactive)
CAMESCSQHLAGNASASA [HC1717]	0.437 (inactive)	1.13	-0.426 (inactive)
CATTPCSDSWAGNASASA [HC1891]	-1.12 (inactive)	-0.376 (inactive)	-2.36 (inactive)
CAMEKCSQHLAGNASASA [HC1714]	1.25	0.88 (inactive)	0.181 (inactive)
CAIPARMKRAAGNASASA [FS-599]	10.3 (active)	9.08 (active)	8.29 (active)
CALPQRLPRAAGNASASA [FS-1363]	10.1 (active)	7.22 (active)	9.33 (active)
CALSIRDARMAGNASASA [FS-1466]	-0.476 (inactive)	0.981 (inactive)	-0.151 (inactive)
CALPAPNYTFAGNASASA [HC1197]	0.169 (inactive)	-0.15 (inactive)	-0.727 (inactive)
CALPQDAVSRAGNASASA [HC899]	0.79 (inactive)	-0.97 (inactive)	-1.66 (inactive)
CALPQRAYALAGNASASA [HC562]	-0.111 (inactive)	0.523 (inactive)	0.909 (inactive)
CALPARDKRKAGNASASA [FS-356]	3.1	4.69 (active)	4.42 (active)
CAIPARELRNAGNASASA [FS-254]	1.11	0.407 (inactive)	-8.8e-05 (inactive)
CALSIRDKRKAGNASASA [FS-136]	4.28 (active)	3.15	5.72 (active)
CASLTERLYVAGNASASA [HC1498]	-0.595 (inactive)	0.519 (inactive)	0.245 (inactive)
CATTPCSGSSAGNASASA [HC1937]	-1.48 (inactive)	-0.199 (inactive)	-0.0714 (inactive)
CAMALTLSPYAGNASASA [HC574]	-0.719 (inactive)	-0.267 (inactive)	0.328 (inactive)
CAGVEHRLEAAGNASASA [HC478]	-0.376 (inactive)	-1.52 (inactive)	-2.05 (inactive)
CASDIRTEEAAGNASASA [HC1486]	0.515 (inactive)	-1.04 (inactive)	-1.3 (inactive)
CASPIRTPRAAGNASASA [FS-1083]	4.85 (active)	4.51 (active)	4.42 (active)
CALPNREDRAAGNASASA [FS-54]	0.255 (inactive)	-1.19 (inactive)	-1.7 (inactive)
CALPARDKRAAGNASASA [FS-1026]	9.51 (active)	8.58 (active)	8.12 (active)
